Inconclusive results are not listed. Where a call stands in place of a potency, no number is given. Active and inactive are the calls of the source. Calls follow the shape of the dose curve; as a rule, active = well fitted activation curve with a large enough effect; inconclusive = small, poorly fitted or top-dose-only effect; inactive = no such curve, though single readings can be large or run the other way.
What follows are molecules tested against D(1A) dopamine receptor (Homo sapiens) (UniProt P21728) (assay: HTS Assay for Allosteric Agonists of the Human D1 Dopamine Receptor: Primary Screen for Potentiators (AID 488982)). Conditions: HEK293 T-REx D1 inducible cells, calcium flux, kinetic fluorescence; series mostly up to 8.37 µM.
Source text: Dopamine receptors (DARs) are involved in the etiology and/or therapy of a number of neuropsychiatric and endocrine disorders. For instance, all receptor-based antiparkinsonian drugs work via stimulating the […] DAR subtype whereas all FDA-approved antipsychotic agents are antagonists of this receptor. […] There are three different types of allosteric modulators that we are seeking, two of which will stimulate or augment receptor signaling, allosteric agonists and potentiators, while the third, allosteric antagonists, will attenuate receptor signaling. The present primary screening assay measures compound agonism by tracking calcium flux in a […], inducible Hek293 Trex D1 cell line.
Freshly passaged cells are plated in 1536 well black, clear bottom plates at a density of 4000 cells/well in 3 ul of complete media containing 1x tetracycline inducer. After an overnight incubation at 30 C in 5% CO2, cells are loaded with 2 ul of the no wash Calcium Assay Kit (ABD Bioquest) and incubated at room temperature for 30 to 90 minutes. A 10 cycle (1 second/cycle) baseline measurement is taken and then the FDSS online 1536 pintool delivers 23 nl of compound library (as well as dopamine controls) to the plate. The plate is measured for kinetically at 1 cycle/sec for 180 seconds and is considered to be the agonist portion of the assay (eg, compounds which activate a positive calcium response during this portion are flagged as potential agonists). Following the 180 second read, 1 ul of an EC20 of dopamine is delivered by an onboard pipette head. Measurements are taken kinetically for an additional 180 seconds.

Sequence of D(1A) dopamine receptor (Homo sapiens) (P21728 whole entry, looked up): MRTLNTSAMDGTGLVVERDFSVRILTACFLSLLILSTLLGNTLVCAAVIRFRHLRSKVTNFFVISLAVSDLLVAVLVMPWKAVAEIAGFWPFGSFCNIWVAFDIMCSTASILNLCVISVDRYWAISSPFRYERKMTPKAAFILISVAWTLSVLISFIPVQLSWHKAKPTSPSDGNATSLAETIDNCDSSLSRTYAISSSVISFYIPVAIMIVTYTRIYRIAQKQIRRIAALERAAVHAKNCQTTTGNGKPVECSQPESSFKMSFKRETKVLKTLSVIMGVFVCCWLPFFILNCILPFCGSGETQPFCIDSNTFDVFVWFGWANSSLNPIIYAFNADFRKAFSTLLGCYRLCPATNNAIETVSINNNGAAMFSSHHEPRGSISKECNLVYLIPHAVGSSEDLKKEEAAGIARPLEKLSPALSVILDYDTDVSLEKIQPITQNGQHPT

Row | SMILES | Potency
1 | NC(N)=NC(=O)c1nc(Cl)c(N2CCCCCC2)nc1N | inactive
2 | C=CC(=O)c1ccc(CCCCCC)cc1 | inactive
3 | C[C@@H](CN1CCC(Cc2ccccc2)CC1)[C@@H](O)c1ccc(O)cc1 | inactive
4 | CC(=O)N[C@H](C(=O)O)C(C)(C)SN=O | inactive
5 | N#C/C(=C\c1ccc(O)c(O)c1)C(=O)NCCCc1ccccc1 | inactive
6 | Nc1nc(Nc2ccccc2)nc2c1ncn2[C@@H]1O[C@H](CO)[C@@H](O)[C@H]1O | inactive
7 | NC(=S)NCCC[C@H](N)C(=O)O | inactive
8 | Brc1c(Br)c(Br)c2n[nH]nc2c1Br | inactive
9 | CC(C)NC[C@@H](O)c1ccc(O)c(O)c1 | inactive
10 | CCC1C(=O)OCC1Cc1cncn1C (stereo not given) | inactive
11 | CN=c1nc(-c2ccccc2)n(-c2ccccc2)s1 | inactive
12 | CN1C2CC(OC(=O)[C@H](CO)c3ccccc3)CC1C1OC12 (stereo not given in full) | inactive
13 | N#C/C(=C\c1ccc(O)c(O)c1)C(=O)c1ccc(O)c(O)c1 | inactive
14 | C[N+](C)(CCCCCC[N+](C)(C)CCCN1C(=O)c2cccc3cccc(c23)C1=O)CCCN1C(=O)c2cccc3cccc(c23)C1=O | inactive
15 | COC(=O)c1c(C)[nH]c(C)c1C(=O)c1ccccc1Cc1ccccc1 | inactive
16 | CCCCC/C=C\CC(O)/C=C/c1cccc(CC(O)CCCCO)n1 (stereo not given) | inactive
17 | NC(=S)c1ccc[n+]([C@@H]2O[C@@H](COP(=O)([O-])OP(=O)(O)OC[C@H]3O[C@@H](n4cnc5c(N)ncnc54)[C@H](OP(=O)(O)O)[C@@H]3O)C(O)C2O)c1 (stereo not given in full) | inactive
18 | C[N+](C)(C)CCOP(=O)(O)OP(=O)([O-])OC[C@H]1O[C@@H](n2ccc(N)nc2=O)[C@H](O)[C@@H]1O | inactive
19 | N.N.N.N.N.N.N.N.N.N.N.N.N.N.O.O.[Ru+4].[Ru+5].[Ru+5] | inactive
20 | O=P(O)(O)C(Cl)(Cl)P(=O)(O)O | inactive

Row | SMILES | Potency
21 | CC(C)ON([C@@H](C(=O)NO)C(C)C)S(=O)(=O)c1ccc(-c2ccccc2)cc1 | inactive
22 | CC12C(=O)OC(=O)C1(C)C1CCC2O1 (stereo not given) | inactive
23 | Ic1ccc(N2CCN(Cc3c[nH]c4ncccc34)CC2)cc1 | inactive
24 | N[C@@H](CC(=O)O)C(=O)O | inactive
25 | COC1=C(OC)C(=O)c2ccccc2C1=O | inactive
26 | Oc1ccccc1O | inactive
27 | Cn1c(=O)c2[nH]c(-c3ccccc3)nc2n(C)c1=O | inactive
28 | CCCCC#Cc1nc(NC)c2ncn([C@@H]3O[C@H](CO)[C@@H](O)[C@H]3O)c2n1 | inactive
29 | N#C/C(=C\c1ccc(-c2cc(Cl)ccc2Cl)o1)C(=O)Nc1cccc2ncccc12 | inactive
30 | CN1CCc2cc(NC(=O)Nc3cccnc3)ccc21 | inactive
31 | O=C(c1ccc(Cl)cc1)N1CCN(c2ccc([N+](=O)[O-])c3ncccc23)CC1 | inactive
32 | Clc1ccc(N2CCN(Cc3cc4ccccn4n3)CC2)cc1 | inactive
33 | CO/N=C(\C(=O)N[C@@H]1C(=O)N2C(C(=O)O)=C(COC(C)=O)CS[C@H]12)c1csc(N)n1 | inactive
34 | Nc1ncnc2c1ncn2[C@@H]1O[C@H](COP(=O)(O)CP(=O)(O)OP(=O)(O)O)[C@@H](O)[C@H]1O | inactive
35 | Cc1ccc(C(=O)O[C@H](C(=O)O)[C@@H](OC(=O)c2ccc(C)cc2)C(=O)O)cc1 (tested in a mixture with another compound) | inactive
36 | O=[N+]([O-])c1ccc2c(c1)S(=O)(=O)C=C2 | inactive
37 | COc1cc2nc(N3CCN(C(=O)OCc4ccccc4)C(C(=O)NC(C)(C)C)C3)nc(N)c2cc1OC (stereo not given) | inactive
38 | CC(=O)SCC[N+](C)(C)C | inactive
39 | Oc1cc2c(cc1O)CN(C(=S)NCCc1ccc(Cl)cc1)CCC2 | inactive
40 | CC(=O)/C=C1\C(=O)N(C)c2ccccc21 | inactive

From PubChem BioAssay (NCATS)
